# According to PubChem BioAssay (NCI):
# This is part of a sample that, as a whole, favours compounds with a hit. Of some 83,000 tested, about 20% had one in any assay.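 48-hour exposure, single concentration, 96-well plates; percent growth endpoint where 0 means no net growth. Active: below 10.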 A number with no mark means an inactive call. Activity calls are given as the source filed them.
# System: OVCAR-4 ovarian
# Experiment: NCI-60 one-dose screen, 48 h (100 = growth as untreated, 0 = no growth, -100 = all killed)
# Settings: 10 µM unless noted
row,SMILES,growth
1,CCC(=O)Nc1nnc(Cc2ccc(OC)c(OC)c2)s1,-69.7% (active)
2,NC(=O)c1cc(Cl)ccc1NC(=O)COc1ccccc1,101%
3,CCC12CCC3c4ccc(O)cc4CCC3C1CC(O)C2O (stereo not given),82.7%
4,O=C1NC(=S)S/C1=C\c1cccc([N+](=O)[O-])c1,88.5%
5,CCCCCn1c(=N)n(CC(O)COc2cccc(C)c2)c2ccccc21 (stereo not given),6.79% (active)
6,Cn1c2ccccc2c2nn(C(=O)c3ccccc3)c(=O)nc21,125%
7,N#CC1=C(N)Oc2cc(N)ccc2C1c1ccc(F)cc1 (stereo not given),94.1%
8,COc1ccc(-c2c3c(N)c4c(nc3nc3c2c(C)nn3-c2ccccc2)CCCCC4)cc1,67.8%
9,CC(C)OC1=C(Cl)C(=O)c2ccccc2C1=O,71.9%
10,O=c1[nH]c(-c2ccccn2)nc2sc3c(c12)CCCCCC3,28%
11,COc1c(O)c2c3c(c1OC)-c1ccccc1CC3N(S(=O)(=O)c1ccc(C)cc1)CC2 (stereo not given),71.3%
12,COc1cc(-c2nc3ccccc3o2)cc(CN2CCN(c3ccccc3)CC2)c1O,84.6%
13,O=C1/C(=C/c2ccccc2F)CNC/C1=C\c1ccccc1F,6.6% (active)
14,CN([N-]C(=O)CC(=O)[N-]N(C)C(=S)c1ccccc1)C(=S)c1ccccc1.[Cu+2],-98.4% (active)
15,COC(=O)c1ccc(C(=O)Nc2ccccc2N)cc1,96.2%
16,FC(F)(F)c1cc(CNc2ncc(Br)c(Cl)n2)cc(C(F)(F)F)c1,102%
17,COc1ccc(NC(=O)COc2ccccc2)c(C(N)=O)c1,87.7%
18,Cn1c2ccccc2c2nn(Cc3ccccc3)c(=O)nc21,111%
19,CCCCNNC(=O)c1ccc(Br)cc1,73.9%
20,Cc1nc2cc(Nc3nc(Nc4ccc(F)cc4)nc(-c4cccs4)n3)ccc2n1Cc1ccccc1,51%

row,SMILES,growth
1,Cc1ccc(C2SCC(=O)N2NC(=O)c2[nH]c3ccc(F)cc3c2-c2ccccc2)cc1 (stereo not given),79.7%
2,O=S(=O)(OCCO)c1ccccc1,109%
3,Cc1ccc(S(=O)(=O)N2CCc3ccc(O)c4c3C2CCc2ccccc2-4)cc1 (stereo not given),106%
4,Cc1nc2cc(Nc3nc(N4CCOCC4)nc(N4CCN(C)CC4)n3)ccc2n1Cc1ccccc1,100%
5,Clc1ccc(C2=NN(c3ccccc3)[C@H](c3cn(-c4ccccc4)nc3-c3ccccc3)C2)cc1,105%
6,COc1cccc(OC)c1OC(=O)c1ccccc1,97.4%
7,CCSc1nnc2c3cc(Br)ccc3n(C)c2n1,98%
8,Cc1nn(-c2ccccc2)c2nc3nc4c(c(N)c3c(-c3ccc(Cl)cc3)c12)CCCC4,109%
9,Cc1ccc(S(=O)(=O)N(c2ccc(Cl)cc2)c2ccc(Br)cc2C(=O)O)cc1,116%
10,Cc1ccc2c(c1)c(Sc1ccc(C(=O)NO)cc1)c1n2CN(C)CC1,-1.78% (active)
11,COc1cc(CNCCCN2C(=O)c3ccc4c5c(ccc(c35)C2=O)C(=O)N(CCCNCc2cc(OC)c(OC)c(OC)c2)C4=O)cc(OC)c1OC,-97% (active)
12,CCCCCCCCCCCC(=O)[O][Sn]([CH2]CCC)([CH2]CCC)[CH2]CCC,-98.5% (active)
13,COc1cc(NC(=O)COc2ccccc2)c(C(N)=O)cc1OC,93.9%
14,C=CC(=O)N1CC2(CCC(n3nc(-c4ccc(Oc5ccccc5)cc4)c4c(N)ncnc43)CC2)C1,-10.7% (active)
15,CC(=O)OC[C@H](O)[C@@]1(O)CC[C@H]2[C@@H]3CCC4=CC(=O)CC[C@]4(C)[C@H]3[C@@H](O)C[C@@]21C,105%
16,Cc1ccc(S(=O)(=O)N2CCc3ccc(O)c4c3C2Cc2cc(Cl)ccc2-4)cc1 (stereo not given),70.3%
17,COc1cc(/C=C/C(=O)C(=Cc2ccc(F)c(F)c2)C(=O)/C=C/c2ccc(O)c(OC)c2)ccc1O,39.3%
18,CCOC(=O)c1cc2c(n(C)c1=O)-c1cnn(-c3ccc(OC)cc3)c1CC2,106%
19,Cc1ccc(S(=O)(=O)N2CCc3ccc(O)c4c3C2Cc2ccc3c(c2-4)OCO3)cc1 (stereo not given),45.6%
20,O=C(Nc1nc2ccccc2[nH]1)C(=O)Nc1nc2ccccc2[nH]1,96.3%
